Inhibition data for 85 compounds are collected here from PubChem BioAssay AID1645856 (Buhrlage Lab, Dana-Farber Cancer Institute and Novartis …, 2021).

In all, about 47,000 compounds went through this assay and about 510 (1.1%) were called active. The list comes from a sample in which actives are over-represented; it also holds similar structures and randomly drawn compounds. Unmarked numbers belong to inactive results. Rule as the data show it: active = inhibition above about 30%; inactive = the rest.

The target of this assay is Ubiquitin carboxyl-terminal hydrolase 10 (Homo sapiens) (UniProt Q14694). The assay is described as follows: blocks human USP10 ubiquitin-rhodamine cleavage (AID 1645856). The settings on record: purified USP10, Ub-rhodamine fluorescence, 60 min; at 20 µM; stronger effect = higher value.
Sequence of Ubiquitin carboxyl-terminal hydrolase 10 (Homo sapiens) (Q14694 whole entry, looked up): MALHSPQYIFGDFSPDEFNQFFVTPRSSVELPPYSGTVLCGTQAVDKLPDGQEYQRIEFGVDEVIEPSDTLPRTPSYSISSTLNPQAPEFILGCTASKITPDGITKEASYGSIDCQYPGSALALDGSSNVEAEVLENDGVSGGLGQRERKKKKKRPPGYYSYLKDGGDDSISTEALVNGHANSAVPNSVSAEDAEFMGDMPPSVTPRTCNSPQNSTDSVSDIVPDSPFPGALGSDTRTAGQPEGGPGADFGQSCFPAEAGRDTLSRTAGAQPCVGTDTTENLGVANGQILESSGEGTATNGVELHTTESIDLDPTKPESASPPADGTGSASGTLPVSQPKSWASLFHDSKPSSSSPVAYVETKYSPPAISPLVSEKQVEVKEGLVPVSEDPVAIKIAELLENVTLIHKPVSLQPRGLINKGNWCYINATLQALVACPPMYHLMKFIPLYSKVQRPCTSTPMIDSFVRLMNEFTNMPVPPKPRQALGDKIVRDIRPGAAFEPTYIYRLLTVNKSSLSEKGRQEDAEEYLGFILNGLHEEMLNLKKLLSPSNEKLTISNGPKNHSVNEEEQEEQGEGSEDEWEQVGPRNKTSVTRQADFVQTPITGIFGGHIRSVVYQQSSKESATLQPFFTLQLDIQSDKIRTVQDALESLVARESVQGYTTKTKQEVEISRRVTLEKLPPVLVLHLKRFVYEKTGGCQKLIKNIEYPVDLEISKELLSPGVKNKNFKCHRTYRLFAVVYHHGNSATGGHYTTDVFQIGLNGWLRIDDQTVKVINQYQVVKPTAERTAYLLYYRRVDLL
Regarding `CCOC(=O)C1CCN(C(=O)c2cnc(Nc3ccc(C)c(Cl)c3)c3ccccc23)CC1`, the inhibition (usually the change of the read-out against control, counted positive when it falls) is 6.16%. For `Cc1ccc(C2N=C(N3CCCCC3)Nc3nc(C)cc(=O)n32)cc1` (stereo not given) the value was -10.2%.

As for `COc1cccc(CNC(=O)c2ccc3c(=O)nc4c(-c5ccccc5)n[nH]n4c3c2)c1`, the inhibition was 17.4%. For `COc1cccc(NC(=O)c2nn(-c3ccc(F)cc3)c(OC)cc2=O)c1` the value was 0.262%; for `CNc1ccc(-c2noc([C@@H]3CCCN3C3CCN(C)CC3)n2)cn1`, -0.38%.

Take `Cc1cc2nc(N3CCOCC3)n(CC(=O)Nc3ccccc3F)c(=O)c2n1C`: the inhibition is -1.21%. As to `O=C(CN(Cc1ccccc1Cl)S(=O)(=O)c1ccccc1F)NC(c1ccccc1)c1ccccc1`, the inhibition was 6.49%. Turning to `Cc1ccc(NC(=O)CCC(=O)N(c2ccccc2)c2ccccc2)cc1Cl`, the inhibition was 11.4%.

On to `COc1ccc(N2CC(c3nnc(NC(=O)CCc4ccccc4)s3)CC2=O)cc1` (stereo not given), for which the inhibition was 30.4% (active).

On to `C=C1CCC2[C@](C)(CCC[C@]2(C)C(=O)OC)[C@H]1CCc1ccoc1/C=C/C(=O)O` (stereo not given in full), for which the inhibition was 46.4% (active). The result for `COc1cccc(C2c3[nH]c4ccccc4c3C[C@@H]3C(=O)N(CC4CCCO4)CC(=O)N23)c1` (stereo not given in full) reads -6.67%. For `CCOC(=O)N1CCN(Cc2nc3ccc([N+](=O)[O-])cc3c(=O)n2-c2cccc(OC)c2)CC1` the value was -1.3%; for `Cc1ccc(N2CC(c3nnc(NC(=O)CCCc4ccccc4)s3)CC2=O)cc1` (stereo not given), 8.86%. Turning to `COc1ccc(CNC2C3=C(CCCC3)C(=O)N2CCc2ccc(Cl)cc2)cc1` (stereo not given), the inhibition was -0.147%. Turning to `c1ccc(OCCn2nc(C3CCN(C4CCOCC4)CC3)c3nccnc32)cc1`, the inhibition was -0.0392%. For `Cc1cccc(-c2nnc(-c3cccc(S(=O)(=O)N4CCCC4)c3)o2)c1` the value was 3.94%; for `COc1ccc(NC(=O)CC2C(=O)NCCN2C(=O)Nc2ccc(F)cc2)cc1` (stereo not given), -0.861%; for `Cc1ccc(Nc2nc(NCC(=O)Nc3cc(C)ccc3C)nc(Nc3ccc(C)cc3)n2)cc1`, 37% (active). For `COc1ccccc1C(=O)Nc1cccc(Oc2ccccc2)c1` the value was 11.9%; for `Cc1ccc(NC(=O)Cc2sc(Nc3ccc(C)cc3)nc2O)cc1`, 25.6%; for `O=C(COc1ccc2ccccc2c1)NCc1nnnn1-c1ccc(Cl)cc1`, 6.45%. The result for `CCc1nnc(CN2CCC(C3CCCCCN3C(=O)NC(C)C)CC2)o1` (stereo not given) reads -4.07%; that for `CN1CCC2(CN(c3ncccn3)CC23CCN(C(=O)Cc2ccccc2)CC3)C1=O` (stereo not given), -1.5%.

With `COC(=O)C1CCN(C(=O)CC[C@H]2CNC(=O)[C@@H]3[C@@H](CCN3Cc3ccc(C)cc3)N2C)CC1`, the inhibition was 1.61%.

Regarding `Cc1cccc(-n2c3c(c(=O)[nH]c2=O)CN(Cc2ccco2)CN3)c1C`, the inhibition was -1.97%. For the compound `COc1ccc(Nc2cc(C(=O)N3CCC4(CC3)OCCO4)c3ccccc3n2)cc1`, the inhibition was -0.645%.

As to `CC(C)NC(=O)c1cc(-c2cnc(-c3ccnn3C)nc2)cn1CC1CC1`, the inhibition is -0.689%. For `O=S(=O)(Cc1ccccc1)N1CCC2(CCN(Cc3cccc(F)c3)C2)C1` (stereo not given) the value was -2.23%.

Regarding `COC(=O)COc1cccc2c(=O)n(CC(=O)N3CCc4ccccc43)ccc12`, the inhibition is 2.69%.

As for `O=C(Nc1nnc(-c2cccc([N+](=O)[O-])c2)o1)C1CCN(S(=O)(=O)c2ccc3c(c2)CCC3)CC1`, the inhibition is 46.7% (active).

For `COc1ccc(NC(=O)CSc2cn(CC(=O)N3CCCC3)c3ccccc23)cc1`, the inhibition is 1.6%. As to `COc1ccc(CC(=O)N2CCC3(C2)C(=O)N(C)c2ccccc23)cc1` (stereo not given), the inhibition was -4.15%. For the compound `O=C(Cn1c(=O)n(Cc2ccc3c(c2)OCO3)c(=O)c2ccccc21)NCc1ccco1`, the inhibition was 25.6%.

For the compound `CCn1c(=O)c(C(=O)N2CCN(c3cccc(C)c3)CC2)nc2cccnc21`, the inhibition was -3.06%. For the compound `Cn1c(=O)c2c3c(cnc2n(C)c1=O)C(=O)CC(c1ccccc1)C3` (stereo not given), the inhibition is -1.08%. The result for `O=C(NCCc1ccccc1)c1ccc2c(=O)nc3c(-c4ccccc4F)n[nH]n3c2c1` reads 3.48%; that for `O=C(Nc1ccccc1Br)c1ncoc1-c1cccs1`, 2.95%. Consider `CCc1cccc(C)c1NC(=O)CSc1nc2c(c(=O)[nH]1)CCCC2`, for which the inhibition is 0.855%. The result for `CC(=O)N1CCc2cc(C(O)CN3CCN(c4ccccc4)CC3)ccc21` (stereo not given) reads 1.48%; that for `O=C(NC1CCCC1)c1ccc(N2CCOc3ccccc32)s1`, 0.616%; that for `Cc1c(S(=O)(=O)Nc2ccc(F)cc2)cc(C(=O)N2CCCCC2)n1C`, 1.47%.

As for `CCOc1ccc(NC(=O)Cn2cc(C(=O)c3ccc(Cl)cc3)c(=O)c3cc(OC)ccc32)cc1`, the inhibition was 27%. The result for `CC1(C(N)=O)CN(Cc2ccnc(N3CCCC3)n2)CCO1` (stereo not given) reads -2.23%; that for `CCOc1ccccc1NC(=O)Cc1cccs1`, 1.12%; that for `O=S(=O)(c1cc(-c2nnc(C3CC3)o2)co1)N1CCCCC1`, -3.39%. As for `COc1cccc(NC(=O)C(Sc2cccc(NC(=O)c3ccccc3F)c2)c2ccccc2)c1` (stereo not given), the inhibition is 32.4% (active). For `Cc1nc2cc(-c3noc(-c4cnccn4)n3)ccc2n(C2CCCC2)c1=O` the value was -3.38%. The result for `Cc1cc(=O)n(CC(=O)NCc2ccccc2)c(N2CCCC2)n1` reads -2.48%; that for `CCOc1c(C)cnc2c1c(=O)n(CC(=O)N1CCC(C)CC1)c(=O)n2C`, -3.58%. The result for `CCc1cc(C2CCCN2C(=O)NCc2ccc(F)cc2)on1` (stereo not given) reads 0.108%. For `Cc1noc(C)c1COc1cccc(C(=O)NC(C)c2cc3ccccc3o2)c1` (stereo not given), the inhibition is -0.528%. Consider `Cc1cc(O)c(=O)cc2c1C[C@H]1CC(C)(C)/C=C/C[C@@]3(C)Oc4cc(=O)c(O)cc(C)c4C[C@@H]3C[C@H](O)[C@]1(C)O2`, for which the inhibition was 39.9% (active). The result for `Cc1cccc(C(=O)NCc2nnc3ccccn23)c1` reads 5.59%; that for `Cc1ccc(CN2C(=O)C(CC(=O)Nc3ccccc3F)n3c2nc2ccccc23)cc1` (stereo not given), 6.51%.

Regarding `CSc1ncnc2c1sc1nc(-c3ccccc3)c3c(c12)CC(C)(C)OC3`, the inhibition was 0.0174%. For `O=C(Cn1cc(S(=O)(=O)N2CCOCC2)ccc1=O)Nc1ccc(F)c(F)c1` the value was 2.08%.

Regarding `CNC(=O)C1CN(C(=O)c2ccccc2F)CC12CCCC2` (stereo not given), the inhibition was -0.0522%. For `O=C(CSc1n[nH]c(-c2ccccc2Cl)n1)NCC1CCCO1` (stereo not given) the value was -1.9%.

As to `CCc1cccc(C)c1NC(=O)Cn1nc2ccc(C(=O)NCc3ccccc3)cn2c1=O`, the inhibition is 36% (active).

Take `COc1ccc(-c2noc(-c3ccc(N(C)Cc4ccco4)nn3)n2)cc1`: the inhibition was 0.989%. For `Cn1ccnc1C(NC(=O)c1ccncc1)c1ccc(F)c(F)c1` (stereo not given) the value was -4.27%; for `C/C=C(\Cl)C1=CC(=O)[C@]23C[C@H]2[C@@]2(C)CO[C@@]1(O)[C@@]3(O)O2`, -13.4%. `O=C(COC(=O)C1CCN(S(=O)(=O)c2c(Cl)cccc2Cl)CC1)Nc1ccc2c(c1)CCC2`: the inhibition was 6.62%. The result for `O=C(CN1CCCN(c2cc(-c3ccc(N4CCOCC4)cc3)ncn2)CC1)N1CCOCC1` reads -2.74%; that for `O=C(COC(=O)C(Cc1c[nH]c2ccccc12)NC(=O)c1ccccc1Cl)c1ccccc1F` (stereo not given), 6.57%. For `CC1(C(=O)NC2CCCCCC2)Cc2ccccc2C(=O)N1C1CCCCC1` (stereo not given) the value was 3.98%. Consider `Cn1c(N2CCN(C(=O)c3ccc(F)cc3)CC2)cc(=O)n(C)c1=O`, for which the inhibition is -3.62%. The result for `COc1cccc(CNC(=O)c2nnn(CC(=O)Nc3cc(C)ccc3C)c2N)c1` reads 29.8%. The result for `Cn1c2c(c(=O)n(C)c1=O)[C@@H]1c3c(ccc4ccccc34)OC[C@@H]1CO2` reads -4.17%; that for `Cc1ccc(C(=O)Nc2nc3c(s2)CCC3C(=O)NCc2ccncc2)cc1` (stereo not given), -7.71%. Consider `CCCCN(C)c1ccc2nnc(CCc3nc(-c4cc(OC)cc(OC)c4)no3)n2n1`, for which the inhibition is -5.1%. For `COC(=O)c1ccccc1NC(=O)c1cnc2ccccn2c1=O` the value was 0.362%. For `COc1cc(Cl)c(NC(=O)c2cc(-c3ccccn3)n[nH]2)c(OC)c1` the value was 38% (active); for `Cc1ccccc1CNC(=O)Cn1c(=O)ccn(Cc2ccc(F)cc2)c1=O`, 0.832%.

As to `Cc1c(C2CCN(C(=O)NCc3ccccc3)CC2)noc1N`, the inhibition is -2.52%. As to `Cc1ccc(-n2cc(-c3noc(C(=O)Nc4ccc(F)cc4C)n3)nn2)cc1`, the inhibition was 76.1% (active).

Regarding `Cc1cccc(Nc2nc(N3CCOCC3)nc3c2cnn3C)c1`, the inhibition is -3.81%. `CO[C@@H](/C(C)=C/C=C/C(C)=C/c1coc(C)n1)[C@@H](C)[C@@H]1C[C@H](O)[C@@]2(C)O[C@@H]2/C=C/[C@@H](C)[C@H](O)C[C@H](CC(=O)O)C/C=C/C(=O)O1`: the inhibition was -8.33%. In the case of `Cc1cc(C(=O)N2CCCCC2c2nncn2CC2CC2)nn1C` (stereo not given), the inhibition was 1.03%. The result for `FC(F)(F)c1cccc(CN2CCCn3c(nc4ccccc43)C2)c1` reads -0.144%; that for `O=C(NC1CCCC1)c1cc(-c2cccnc2)n(-c2ccc(F)cc2)n1`, 1.77%. `O=C(NCc1noc(C2CCCC2)n1)c1ccccc1`: the inhibition was 3.21%.

As to `O=S(=O)(c1cccc2nonc12)N1CCC(n2cccc2)CC1`, the inhibition was -1.8%. The result for `COc1ccc2[nH]c3c(N4CCN(C5CCCCC5)CC4)ncnc3c2c1` reads 2.49%; that for `Cc1ccc(Cn2cc(-c3noc(-c4ccccn4)n3)nn2)cc1`, 7.3%.
